In PubChem BioAssay (EPA / NIEHS):
Where “and” joins values, the source holds several entries; their conditions need not be identical. Identical values can stand only once. The source holds several records for some structures; these can differ, active in one and inactive in another. Calls of active or inactive are those of the source. The calls were made as follows: active = hit-call score of the fitted dose curve at least 0.9, where 1 is the maximum; inactive = score below 0.9.

What was measured:
[1] = read-out: Cyclin D2 (CCND2), CCND2 (gene 894); assay: LTEA_HepaRG_CCND2: Life Technologies and Expression Analysis (LTEA) Assay for Cyclin D2 (CCND2) using HepaRG (AID 2283449); settings: mRNA level, 48 h; actives raise or lower the signal;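 also: CCND2 transcript measured by TaqMan qRT-PCR and normalised to three housekeeping genes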
Method in brief: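 HepaRG, 48 h dosing, 8-pt half-log curve from 100 uM, 0.5% DMSO; duplicate wells. Readout: CCND2 transcript by microfluidic qRT-PCR, housekeeping-normalised; bidirectional fit vs DMSO baseline.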

[2] = read-out: Cyclin Dependent Kinase Inhibitor 1A (CDKN1A), CDKN1A (gene 1026); assay: LTEA_HepaRG_CDKN1A: Life Technologies and Expression Analysis (LTEA) Assay for Cyclin Dependent Kinase Inhibitor 1A (CDKN1A) using HepaRG (AID 2283450); settings: mRNA level, 48 h; actives raise or lower the signal
Method in brief: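 Expression quantified by Fluidigm qRT-PCR with ACTB, GAPDH and POLR2A normalization, fitted bidirectionally against 0.5% DMSO. Cells: HepaRG, plated 48 h then treated 48 h in serum-free induction medium, top concentration 100 uM with half-log dilutions.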

[3] = read-out: Cyclin D1 (CCND1), CCND1 (gene 595); assay: LTEA_HepaRG_CCND1: Life Technologies and Expression Analysis (LTEA) Assay for Cyclin D1 (CCND1) using HepaRG (AID 2283451); settings: mRNA level, 48 h; actives raise or lower the signal;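 as to AC50: differentiated human HepaRG liver cells in serum-free induction medium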
Method in brief: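 Expression of CCND1 was quantified by qRT-PCR on Fluidigm arrays using ACTB, GAPDH and POLR2A as reference genes. HepaRG cultures, plated 48 h beforehand, were dosed for 48 h at up to 100 uM (half-log, 8 points) in 0.5% DMSO.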

[4] = read-out: catalase (CAT), CAT (gene 847); assay: LTEA_HepaRG_CAT: Life Technologies and Expression Analysis (LTEA) Assay for catalase (CAT) using HepaRG (AID 2283452); settings: mRNA level, 48 h; actives raise or lower the signal
Method in brief: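 HepaRG cells in serum-free induction medium, 0.5% DMSO vehicle, exposed 48 h in duplicate over 8 half-log concentrations from 100 uM. CAT mRNA measured by qRT-PCR, normalized to ACTB, GAPDH, POLR2A; bidirectional fit versus DMSO.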

[5] = read-out: Cytochrome P450 (CYP1A1), CYP1A1 (gene 1543); assay: LTEA_HepaRG_CYP1A1: Life Technologies and Expression Analysis (LTEA) Assay for Cytochrome P450 (CYP1A1) using HepaRG (AID 2283454); settings: mRNA level, 48 h; actives raise or lower the signal
Method in brief: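 CYP1A1 transcript levels measured by Fluidigm qRT-PCR against three housekeeping genes, 48 h after chemical dosing of human HepaRG cells (highest concentration 100 uM, half-log steps, 0.5% DMSO vehicle). Gain or loss of signal fitted relative to DMSO.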

[6] = read-out: CFLAR gene, CFLAR (gene 8837); assay: LTEA_HepaRG_CFLAR: Life Technologies and Expression Analysis (LTEA) Assay for CFLAR gene using HepaRG (AID 2283455); settings: mRNA level, 48 h; actives raise or lower the signal
Method in brief: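 qRT-PCR read-out (Fluidigm/TaqMan) of CFLAR mRNA, normalized to three housekeeping genes, in differentiated human HepaRG cells after 48 h chemical exposure; 8-point half-log series from 100 uM in 0.5% DMSO; bidirectional curve fitting versus DMSO.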

[7] = read-out: Forkhead box O1 (FOXO1), FOXO1 (gene 2308); assay: LTEA_HepaRG_FOXO1: Life Technologies and Expression Analysis (LTEA) Assay for Forkhead box O1 (FOXO1) using HepaRG (AID 2283456); settings: mRNA level, 48 h; actives raise or lower the signal
Method in brief: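 HepaRG, 48 h exposure, 8-pt half-log series from 100 uM in 0.5% DMSO, duplicates; Fluidigm qRT-PCR mRNA, housekeeping-normalised; bidirectional fit vs DMSO baseline.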

[8] = read-out: growth arrest and DNA damage 45 (GADD45A), GADD45A (gene 1647); assay: LTEA_HepaRG_GADD45A: Life Technologies and Expression Analysis (LTEA) Assay for growth arrest and DNA damage 45 (GADD45A) using HepaRG (AID 2283458); settings: mRNA level, 48 h; actives raise or lower the signal
Method in brief: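 GADD45A expression was measured by TaqMan qRT-PCR against three housekeeping genes (ACTB, GAPDH, POLR2A) after 48 h treatment of HepaRG cells. Eight-point half-log series up to 100 uM in 0.5% DMSO, run in duplicate.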

[9] = read-out: Forkhead box O3 (FOXO3), FOXO3 (gene 2309); assay: LTEA_HepaRG_FOXO3: Life Technologies and Expression Analysis (LTEA) Assay for Forkhead box O3 (FOXO3) using HepaRG (AID 2283459); settings: mRNA level, 48 h; actives raise or lower the signal
Method in brief: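 qRT-PCR readout of FOXO3 transcript, normalized to three housekeeping genes (ACTB, GAPDH, POLR2A); gain or loss fitted against 0.5% DMSO vehicle. HepaRG cells, 48 h chemical exposure, 8-point half-log series, top 100 uM.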

[10] = read-out: ABC Transporter (ABCB1), ABCB1 (gene 5243); assay: LTEA_HepaRG_ABCB1: Life Technologies and Expression Analysis (LTEA) Assay for ABC Transporter (ABCB1) using HepaRG (AID 2283460); settings: mRNA level, 48 h; actives raise or lower the signal
Method in brief: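 HepaRG, 48 h exposure, 8-pt half-log series from 100 uM, 0.5% DMSO vehicle, duplicates. Readout: ABCB1 transcript by Fluidigm TaqMan qRT-PCR, housekeeping-normalized; bidirectional curve fit vs DMSO baseline.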

[11] = read-out: growth arrest and DNA damage 45 (GADD45B), GADD45B (gene 4616); assay: LTEA_HepaRG_GADD45B: Life Technologies and Expression Analysis (LTEA) Assay for growth arrest and DNA damage 45 (GADD45B) using HepaRG (AID 2283461); settings: mRNA level, 48 h; actives raise or lower the signal
Method in brief: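 Transcript level quantified by Fluidigm TaqMan qRT-PCR with three housekeeping genes for normalization, analyzed for up- or down-regulation against 0.5% DMSO. HepaRG cultures dosed 48 h at eight half-log concentrations up to 100 uM, duplicates.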

[12] = read-out: ABC Transporter (ABCC3), ABCC3 (gene 8714); assay: LTEA_HepaRG_ABCC3: Life Technologies and Expression Analysis (LTEA) Assay for ABC Transporter (ABCC3) using HepaRG (AID 2283462); settings: mRNA level, 48 h; actives raise or lower the signal
Method in brief: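 Transcript level by TaqMan qRT-PCR, normalised to three housekeeping genes, fitted in both directions relative to vehicle. Chemicals tested in duplicate at eight half-log concentrations up to 100 uM for 48 h on HepaRG cells (0.5% DMSO).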

[13] = read-out: ABC Transporter (ABCB11), ABCB11 (gene 8647); assay: LTEA_HepaRG_ABCB11: Life Technologies and Expression Analysis (LTEA) Assay for ABC Transporter (ABCB11) using HepaRG (AID 2283463); settings: mRNA level, 48 h; actives raise or lower the signal
Method in brief: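 HepaRG, 48 h exposure, 8-pt half-log CRC top 100 uM, 0.5% DMSO vehicle, duplicates. Readout: TaqMan qRT-PCR of ABCB11 mRNA, housekeeping-normalized (ACTB/GAPDH/POLR2A). Bidirectional fit vs DMSO baseline.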

[14] = read-out: ABC Transporter (ABCC2), ABCC2 (gene 1244); assay: LTEA_HepaRG_ABCC2: Life Technologies and Expression Analysis (LTEA) Assay for ABC Transporter (ABCC2) using HepaRG (AID 2283464); settings: mRNA level, 48 h; actives raise or lower the signal
Method in brief: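 Endpoint is ABCC2 transcript level from qRT-PCR, normalized to three housekeeping genes and fitted bidirectionally relative to DMSO. Human HepaRG cells received test chemical for 48 h at up to 100 uM (8 points, half-log steps, 0.5% DMSO), duplicate wells.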

[15] = read-out: Broad substrate specificity ATP-binding cassette transporter ABCG2 (Homo sapiens) (UniProt Q9UNQ0); assay: LTEA_HepaRG_ABCG2: Life Technologies and Expression Analysis (LTEA) Assay for ABC Transporter (ABCG2) using HepaRG (AID 2283465); settings: mRNA level, 48 h; actives raise or lower the signal
Method in brief: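 HepaRG, 48 h exposure, 8-pt half-log series from 100 uM, 0.5% DMSO vehicle, duplicates. Readout: ABCG2 transcript by qRT-PCR (Fluidigm array), housekeeping-normalized; bidirectional curve fit relative to DMSO baseline.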

[16] = read-out: ATP-citrate lyase (ACLY), ACLY (gene 47); assay: LTEA_HepaRG_ACLY: Life Technologies and Expression Analysis (LTEA) Assay for ATP-citrate lyase (ACLY) using HepaRG (AID 2283466); settings: mRNA level, 48 h; actives raise or lower the signal
Method in brief: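 qRT-PCR readout of ACLY transcript after 48 h chemical treatment of HepaRG cells; expression normalized to three housekeeping genes. Eight-point half-log series, highest 100 uM, 0.5% DMSO vehicle. Gain or loss fitted against DMSO baseline.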

[17] = read-out: Peroxisomal acyl-coenzyme A oxidase 1 (ACOX1) gene, ACOX1 (gene 51); assay: LTEA_HepaRG_ACOX1: Life Technologies and Expression Analysis (LTEA) Assay for Peroxisomal acyl-coenzyme A oxidase 1 (ACOX1) gene using HepaRG (AID 2283467); settings: mRNA level, 48 h; actives raise or lower the signal
Method in brief: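 HepaRG, 48 h chemical exposure, 8-pt half-log series from 100 uM top, 0.5% DMSO vehicle, duplicates. Readout: ACOX1 mRNA by Fluidigm qRT-PCR, housekeeping-normalized; bidirectional fit vs DMSO baseline.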

[18] = read-out: Alkaline Phosphatase, Placental (ALPP) gene, ALPP (gene 250); assay: LTEA_HepaRG_ALPP: Life Technologies and Expression Analysis (LTEA) Assay for Alkaline Phosphatase, Placental (ALPP) gene using HepaRG (AID 2283468); settings: mRNA level, 48 h; actives raise or lower the signal;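 as to AC50: differentiated human HepaRG liver cells in serum-free induction medium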
Method in brief: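 ALPP transcript level, measured by qRT-PCR and normalized to three housekeeping genes (ACTB, GAPDH, POLR2A), after 48 h dosing of differentiated HepaRG in serum-free induction medium. Top concentration 100 uM with half-log dilutions (8 points, 0.5% DMSO, duplicates); bidirectional fitting relative to DMSO.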

[19] = read-out: flavin-containing dimethylaniline monooxygenases 3 (FMO3), FMO3 (gene 2328); assay: LTEA_HepaRG_FMO3: Life Technologies and Expression Analysis (LTEA) Assay for flavin-containing dimethylaniline monooxygenases 3 (FMO3) using HepaRG (AID 2283453); settings: mRNA level, 48 h; actives raise or lower the signal;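 as to AC50: differentiated human HepaRG liver cells in serum-free induction medium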
Method in brief: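 FMO3 transcript quantified by TaqMan qRT-PCR against three housekeeping genes after 48 h chemical exposure of HepaRG cells. Eight-point half-log series, top 100 uM, 0.5% DMSO vehicle; phenobarbital 1mM induction control; up- or down-regulation fitted.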

[20] = CEETOX_H295R_TESTO: CeeTox H295R High-throughput Steroidogenesis Assay for Testosterone (TESTO) (AID 2283457); settings: actives raise or lower the signal
Method in brief: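 Testosterone secreted into the medium over 48 h by H295R cells (maximum passage 10) was quantified by LC-MS/MS after MTBE extraction. Fitted in both directions against DMSO, with concentrations diluted until MTT viability was ≥70%.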

Measured: AC50

Chain of Broad substrate specificity ATP-binding cassette transporter ABCG2 (Homo sapiens) (Q9UNQ0 whole entry, looked up): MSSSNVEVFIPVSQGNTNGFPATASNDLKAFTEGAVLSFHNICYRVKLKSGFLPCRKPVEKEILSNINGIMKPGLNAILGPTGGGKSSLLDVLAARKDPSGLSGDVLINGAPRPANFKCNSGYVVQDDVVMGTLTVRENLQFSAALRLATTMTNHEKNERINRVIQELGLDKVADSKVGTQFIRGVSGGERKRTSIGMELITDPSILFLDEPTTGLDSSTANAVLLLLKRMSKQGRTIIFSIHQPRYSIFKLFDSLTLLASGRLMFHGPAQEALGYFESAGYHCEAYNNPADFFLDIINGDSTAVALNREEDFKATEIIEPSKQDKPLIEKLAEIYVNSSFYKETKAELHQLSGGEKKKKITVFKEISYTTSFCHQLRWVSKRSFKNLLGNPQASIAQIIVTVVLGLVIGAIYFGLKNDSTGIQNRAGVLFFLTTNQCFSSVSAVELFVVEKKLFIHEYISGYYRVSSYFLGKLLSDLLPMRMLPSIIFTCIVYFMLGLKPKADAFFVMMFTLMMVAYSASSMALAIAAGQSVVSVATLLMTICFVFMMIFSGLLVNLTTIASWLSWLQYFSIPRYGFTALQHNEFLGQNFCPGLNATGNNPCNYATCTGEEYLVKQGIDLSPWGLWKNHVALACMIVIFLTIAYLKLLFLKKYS

CN(C)C(=S)SSC(=S)N(C)C
inactive: [1] | [2] | [3] | [4] | [5] | [6] | [7] | [8] | [9] | [10] | [11] | [12] | [13] | [14] | [15] | [16] | [17] | [18]

CCCCNC(=O)OCC#CI
active: [19] 50 µM | [13] 50 µM | [14] 50 µM | [15] 9.92 µM | [18] 9.92 µM
inactive: [1] | [2] | [3] | [4] | [6] | [7] | [8] | [9] | [10] | [11] | [12] | [16] | [17]

CCCCNC(=O)n1c(NC(=O)OC)nc2ccccc21
inactive: [1] | [2] | [3] | [4] | [6] | [7] | [20] | [8] | [9] | [10] | [11] | [12] | [13] | [14] | [15] | [16] | [17] | [18]

CNC(=S)S
inactive: [1] | [2] | [3] | [4] | [19] | [6] | [7] | [8] | [9] | [10] | [11] | [12] | [13] | [14] | [15] | [16] | [17] | [18]

COc1cnc(OC)n2nc(NS(=O)(=O)c3c(OCC(F)F)cccc3C(F)(F)F)nc12
active: [10] 23.3 µM
inactive: [1] | [2] | [3] | [4] | [19] | [6] | [7] | [8] | [9] | [11] | [12] | [13] | [14] | [15] | [16] | [17] | [18]

CO/C=C(/C(=O)OC)c1ccccc1Oc1cc(Oc2ccccc2C#N)ncn1
inactive: [1] | [3] | [6] | [9] | [10] | [12] | [14] | [16]
active: [2] 79.5 µM and 78.9 µM | [3] 12.6 µM | [4] 75.5 µM and 69.5 µM and 74.7 µM | [19] 79.3 µM and 78.7 µM and 76.5 µM | [5] 27 µM and 25.2 µM and 19 µM | [6] 30.5 µM | [7] 77.3 µM and 70.5 µM and 71.8 µM | [8] 87.3 µM and 74.6 µM and 95.4 µM | [10] 23.5 µM | [11] 94.1 µM and 82.7 µM and 84.7 µM | [12] 22.1 µM and 26.1 µM | [13] 45.4 µM and 63 µM and 40.5 µM | [14] 86.9 µM and 83.9 µM | [15] 32 µM and 25.5 µM and 12.6 µM | [17] 50 µM and 63.3 µM | [18] 41.4 µM and 50 µM and 34 µM
